Screening data as filed in PubChem.
RTF Ca sens inh – cardiac RTF calcium desensitization. inhibition, % at 7.15 µM. 0.12% of 340,000 active. IANBD-labeled cardiac RTF, Ca2+ fluorescence. P19429+P45379;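 active = inhibition above the mean inhibition of all tested compounds plus 3 SD, cut at about 17% in these data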;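 also: assay run at fixed EC70 calcium of 1.6 mM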
eLon inh – inhibits E. coli Lon protease. P0A9M0. purified E. coli Lon protease, fluorescence polarization. inhibition, % at 7.94 µM. 0.42% of 360,000 active. AID 602123; in the data active = inhibition above about 13%, passing the limit was not always enough;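 also: 0% = enzyme with probe and DMSO and 100% = no enzyme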
cardiac RTF act – cardiac RTF calcium sensitization. P19429+P45379. IANBD-labeled TnC RTF fluorescence at EC20 calcium; 0% EC20 calcium, 100% full calcium. activation, % at 7.2 µM. 0.24% of 340,000 active. AID 493008;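 active = activation above the mean over all tested compounds plus 3 SD, cut at about 30% in these data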;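 also: rise in fluorescence read as greater calcium sensitivity of cardiac thin filaments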
C-LANA FP – inhibitors of KSHV LANA C-terminal domain DNA binding. 0.078% of 340,000 active. inhibition, % at 9 µM. MBP-C-LANA/FAM-LBS DNA binding, fluorescence polarization. AID 504423;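 active = highest replicate inhibition at or above 60% at 9 µM, even if other replicates fall short; inactive = all replicates below 60% inhibition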;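 also: 0% = neutral control wells and 100% = 4 µM acridine orange control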
Keap1 Nrf2 FP – disrupts human Keap1 binding to Nrf2 peptide; Q14145; Keap1 Kelch-Nrf2 peptide fluorescence polarization, 1536-well; inhibition, % at 9.4 µM; 0.15% of 340,000 active; AID 504523; in the data active = inhibition above about 12%;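 also: human Keap1 Kelch domain with fluorescein labeled Nrf2 9mer peptide probe; 0% = neutral control wells and 100% = peptide positive control; higher means more block of Keap1 binding to Nrf2 peptide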
Target sequence (Q14145 whole entry, looked up, the tested form may be a part): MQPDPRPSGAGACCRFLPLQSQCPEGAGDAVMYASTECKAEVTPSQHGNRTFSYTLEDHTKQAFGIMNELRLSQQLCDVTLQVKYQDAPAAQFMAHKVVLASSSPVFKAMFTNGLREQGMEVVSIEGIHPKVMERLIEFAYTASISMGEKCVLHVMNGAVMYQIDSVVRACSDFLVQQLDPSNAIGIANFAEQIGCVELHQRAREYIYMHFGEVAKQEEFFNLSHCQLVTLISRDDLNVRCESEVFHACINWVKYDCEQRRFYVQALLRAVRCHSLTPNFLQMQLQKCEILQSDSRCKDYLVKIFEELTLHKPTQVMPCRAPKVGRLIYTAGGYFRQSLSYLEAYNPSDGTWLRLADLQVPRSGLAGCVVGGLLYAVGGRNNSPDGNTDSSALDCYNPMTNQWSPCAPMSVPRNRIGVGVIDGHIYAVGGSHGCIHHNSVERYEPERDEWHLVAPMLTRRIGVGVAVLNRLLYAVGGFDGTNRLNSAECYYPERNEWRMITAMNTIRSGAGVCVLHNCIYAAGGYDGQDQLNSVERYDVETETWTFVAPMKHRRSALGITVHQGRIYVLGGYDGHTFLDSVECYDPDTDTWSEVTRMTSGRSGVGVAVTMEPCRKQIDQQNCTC
E coli Lon conf – E. coli Lon inhibition confirmation; shares compounds with eLon inh; purified E. coli Lon, fluorescence polarization; inhibition, % at 7.94 µM; 31% of 1,400 active; AID 602230; in the data active = inhibition above about 16%;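 also: 0% = enzyme with probe and DMSO and 100% = no enzyme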
Starred values were filed as active, the others as inactive; · = no result given; + = active, no number. An excerpt weighted towards active compounds, which were near 0.82% of everything screened.

SMILES	RTF Ca sens inh	eLon inh	cardiac RTF act	C-LANA FP	Keap1 Nrf2 FP	E coli Lon conf
c1ccc(C2OC3c4cccc5cccc(c45)C3N2c2ccccc2)cc1 (stereo unspecified)	2	56*	6	2	-3	2
O=C(O)c1cc(S(=O)(=O)O)ccc1O	-11	4	-4	6	0	·
Clc1ccc(N2O[C@H]3C=C[C@@H]2C3)nc1	·	61*	·	·	·	129*
CSc1ccc(CN2CCC(C)(Oc3cccc(Cl)c3)C2)cc1 (stereo unspecified)	·	-1	·	·	·	·
COc1cc(OC)cc(C(=O)N[C@H](C(=O)OCn2nnc3ccccc3c2=O)C(C)C)c1	-3	16*	1	-1	-7	-8
O=C1NC[C@@H](CCCCN2CCN(CCc3ccc(O)cc3)C(=O)C2=O)N(Cc2ccccc2)C1=O	·	1	·	·	·	·
CC(C)c1ccc(Nc2nc(N3CCOCC3)nc(N3CCOCC3)n2)cc1	·	0	·	·	·	·
O=C(NC1CCCCC1)C1CCN(S(=O)(=O)c2cccc3nonc23)CC1	-16	-14	-6	-1	-2	·
CC(C)N(C)c1ncnc2c1ncn2[C@H]1CN(CCc2ccccc2)C[C@@H](CO)O1	·	4	·	·	·	·
O=c1[nH]c2ccccc2nc1/C=C/c1ccccc1	-4	14*	16	3	-4	-36
CCOc1ccc(NS(=O)(=O)c2ccc(NS(=O)(=O)c3ccccc3)cc2)cc1	-7	3	-2	1	6	·
Cc1c(C=O)c2ccccn2c1C(=O)c1ccccc1Cl	1	1	-2	-3	-4	·
Cc1cccc(C)c1NC(=O)C1CCN(S(C)(=O)=O)CC1	-1	40*	5	-1	-2	5
CC(NC(=O)c1ccccc1Cl)c1nnc(SCC(=O)Nc2ccc(C(=O)O)cc2)n1C (stereo unspecified)	-2	29*	-2	0	5	-15
COCCNC(=O)CSc1nc2ccc(N3CCOCC3)cc2c(=O)n1Cc1ccc(OC)cc1	-2	-11	2	-1	-1	·
COc1ccc(C(O)c2nc(-c3ccc(Cl)cc3)cs2)cc1 (stereo unspecified)	·	1	·	·	·	·
OC(CN1CCCCC1)c1ccc(Br)cc1 (stereo unspecified)	-5	10	-6	-1	-5	·
COC(=O)CN(c1ccc2c(c1)OCO2)S(C)(=O)=O	-7	17*	4	-2	-7	7
CN(N=Nc1cccc([N+](=O)[O-])c1)c1ccccc1	5	2	-2	-3	-2	·
O=C(NC12CC3CC(CC(C3)C1)C2)c1cnccn1	-6	15*	1	7	2	-22
Oc1ccc(NC(=S)N=Nc2c(O)[nH]c3ccccc23)cc1	-1	18*	-3	-1	-5	21*
Cc1ccc(S(=O)(=O)NCCC(=O)Nc2ccc(Cl)c(Cl)c2)cc1	5	2	4	2	-2	·
CSc1ccccc1CNc1nc(NCC2CC2)nc2ccsc12	·	-6	·	·	·	·
CCCCn1c(=NC(=O)c2cccnc2)c(C#N)cc2c(=O)n3cccc(C)c3nc21	-19	24*	14	3	2	2
O=S(=O)(c1ccc2nnn(O)c2c1)N1CCOCC1	1	0	2	1	-6	·
SMILES	RTF Ca sens inh	eLon inh	cardiac RTF act	C-LANA FP	Keap1 Nrf2 FP	E coli Lon conf
Cc1cccc(CN(C)C[C@@H]2OCc3cnnn3CCCC(=O)N([C@H](C)CO)C[C@H]2C)c1	·	3	·	·	·	·
C=CCn1ccc2c([N+](=O)[O-])cccc2c1=O	8	6	-5	1	-2	·
CSCCC(NS(=O)(=O)c1cccc(C(F)(F)F)c1)C(=O)N1CCN(C(=O)c2ccco2)CC1 (stereo unspecified)	-2	52*	-1	-2	-6	2
COc1ccc(/C=N/N=C2/NC(=O)CC(C(=O)O)S2)cc1 (stereo unspecified)	2	-12	3	1	7	·
COc1ccc(/C=C/C=C2\NC(=S)NC2=O)cc1	-6	-11	2	2	-7	·
O=C1c2ccccc2C(=O)N1C1C=CC=CC=C1	·	-11	·	·	·	·
O=C(CC(O)c1ccccc1)Nc1ccccn1 (stereo unspecified)	3	-11	8	2	-5	·
O=[N+]([O-])c1cc(-c2ccc(/C=N/c3nc4ccccn4c3-c3ccco3)o2)ccc1Cl	-5	27*	-5	5	3	12
CC(C)(C)c1ccc(C(=O)Nc2cccc3ncccc23)cc1	-28	44*	26	23	5	44*
N#CC1=C(N)Oc2cc(N)ccc2C1c1cccnc1 (stereo unspecified)	-7	5	7	0	-10	·
COc1ccc(N2CCN(c3cc(C(=O)Nc4cc(OC)c(OC)c(OC)c4)ncn3)CC2)cc1OC	·	12*	·	·	·	1
O=C(CSc1ccc2nnc(-c3cccnc3)n2n1)Nc1ccccc1F	·	-5	·	·	·	·
COc1cc(C(=O)OCC(=O)N2c3ccccc3NC(=O)C2(C)C)ccc1OCC(C)C	-14	21*	-19	-2	2	-5
Cc1cccc(OCC(O)CN2C(C)(C)CC(O)CC2(C)C)c1 (stereo unspecified)	7	14*	5	0	-2	-2
CSc1ccc(S(=O)(=O)N2CCN(Cc3ccc4c(c3)OCO4)CC2)cc1	-10	-9	-3	-3	-3	·
O=c1[nH]c(=S)[nH]c2nc(-c3ccccc3)cnc12	-6	-5	-2	-2	1	·
COC(=O)[C@H]1[C@H]2C[C@@H]3c4[nH]c5cc(OC)ccc5c4CCN3C[C@H]2C[C@@H](OC(=O)c2cc(OC)c(OC)c(OC)c2)[C@@H]1OC	-2	-3	14	1	-11	·
CCOC(=O)c1[nH]cnc1N=Nc1c(O)ccc2ccccc12	-3	44*	4	2	6	76*
CCCCCC(C)NC(=O)c1cc(S(=O)(=O)N2CCCCC2)ccc1N1CCOCC1 (stereo unspecified)	3	22*	0	0	3	6
Cc1cc2cc(CNC(=O)c3ccc(S(=O)(=O)N4CCCCC4)cc3)ccc2n1C	-10	16*	3	0	-6	-10
COc1ccc(Cl)cc1S(=O)(=O)n1ccnc1C(C)C	-2	17*	-4	0	-3	2
C[C@H](O)Cc1cn(-c2cc3cc(C#Cc4ccsc4)ccc3oc2=O)nn1	-3	0	1	-1	-3	·
C[C@H](NC(=O)C1CC(=O)N(c2ccc(F)cc2)C1)C(=O)N1CCCCC1 (stereo partly specified)	-2	20*	-7	0	-1	5
